For assay [1] the following is noted: Ebola virus entry assay, blue channel fluorescence.
The conditions of assay [2]: Ebola virus entry assay, green fluorescence channel.
For assay [3] the following is noted: Ebola virus entry assay, ratio channel readout.

For part of these data: Results with a measured potency or affinity are listed apart. The source made the active and inactive calls. The call rests on the fitted dose curve. Where a SMILES comes first, the peptide text is derived from it. Bridges are numbered along the chain shown (N, C = ends). [ ]: non-standard residue; d: D form. The star is where a group is joined. Dab(CH2SO3H) = N[C@@H](CCNCS(=O)(=O)O)C(=O)O; X1 = CC[C@@H](C)CCCCC(=O)*; Dab = NCC[C@H](N)C(=O)O

As to `CCCCC[C@H](O)/C=C/[C@@H]1[C@H]2C/C(=C/CCCC(=O)O)O[C@H]2C[C@H]1O`, the call in assay [1], in assay [2] and in assay [3] was inactive.
`CCC(=O)OC(OP(=O)(CCCCc1ccccc1)CC(=O)N1C[C@H](C2CCCCC2)C[C@H]1C(=O)O)C(C)C` (stereo not given in full): the compound was classed as inactive in assay [1], in assay [2] and in assay [3].
As for `O=C(O[C@H]1CN2CCC1CC2)N1CCc2ccccc2[C@@H]1c1ccccc1`, the half-maximal activity concentration (AC50) – broadly, the midpoint of the concentration-response curve, whichever way the signal moves – in assay [1] was 10 µM (active); in assay [3], 7.95 µM (active). In assay [2], the result was inactive.
On to `CO[C@@]1(NC(=O)C2SC(=C(C(N)=O)C(=O)O)S2)C(=O)N2C(C(=O)O)=C(CSc3nnnn3C)CS[C@@H]21` (stereo not given in full), for which the result in assay [1], in assay [2] and in assay [3] was inactive.
Regarding `C=CC1=C(C(=O)O)N2C(=O)[C@@H](NC(=O)/C(=N/OCC(=O)O)c3csc(N)n3)[C@H]2SC1` (stereo in doubt), the compound was classed as inactive in assay [1], in assay [2] and in assay [3].
In the case of `N#Cc1ccc(C(c2ccc(C#N)cc2)n2cncn2)cc1`, the compound was called inactive in assay [1], in assay [2] and in assay [3].
For `CNC(C)[C@@H]1CC[C@@H](N)[C@@H](O[C@H]2[C@H](O)[C@@H](O[C@H]3OC[C@](C)(O)[C@H](NC)[C@H]3O)[C@H](N)C[C@@H]2N)O1` (stereo not given in full), the compound was classed as inactive in assay [1], in assay [2] and in assay [3].
With `C[C@]12CCC(=O)C=C1CC[C@H]1[C@@H]3CC[C@](O)(C(=O)CO)[C@@]3(C)C[C@H](O)[C@@]12F`, the compound was classed as inactive in assay [1], in assay [2] and in assay [3].
Consider `Nc1nc2ccc(OC(F)(F)F)cc2s1`, for which the call in assay [1], in assay [2] and in assay [3] was inactive.
On to `CCC[C@@]1(CCc2ccccc2)CC(O)=C([C@H](CC)c2cccc(NS(=O)(=O)c3ccc(C(F)(F)F)cn3)c2)C(=O)O1`, for which the result in assay [1], in assay [2] and in assay [3] was inactive.
On to `N#Cc1ccc2c(c1)N(CCCN1CCC(O)CC1)c1ccccc1S2`, for which the compound was classed as inactive in assay [1] and in assay [2]. In addition, the concentration at half-maximal activity (AC50) in assay [3] is 22.4 µM (active).
Turning to `CCC[C@@H]1C[C@@H](C(=O)N[C@@H]([C@H]2O[C@H](SC)[C@H](O)[C@@H](O)[C@H]2O)[C@H](C)Cl)N(C)C1`, the result in assay [1], in assay [2] and in assay [3] was inactive.
In the case of `CN1CCN(CCC=C2c3ccccc3Sc3ccc(S(=O)(=O)N(C)C)cc32)CC1`, the AC50 in assay [1] and in assay [3] was 4.47 µM (active) each time. Moreover, the result in assay [2] was inactive.
For the compound `Cn1nnc2c(C(N)=O)ncn2c1=O`, the compound was classed as inactive in assay [1], in assay [2] and in assay [3].
Consider `CC[C@H]1OC(=O)[C@H](C)[C@@H](O[C@H]2C[C@@](C)(OC)[C@@H](O)[C@H](C)O2)[C@H](C)[C@@H](O[C@@H]2O[C@H](C)C[C@H](N(C)C)[C@@H]2O)[C@](C)(O)C[C@@H](C)CN(C)[C@H](C)[C@@H](O)[C@]1(C)O`, for which the half-maximal activity concentration (AC50) in assay [1] is 2.51 µM (active); in assay [3], 2.52 µM (active). Besides, the compound was classed as inactive in assay [2].
As to `CC(C)(O/N=C(\C(=O)N[C@@H]1C(=O)N2C(C(=O)[O-])=C(C[n+]3ccccc3)CS[C@H]12)c1csc(N)n1)C(=O)O`, the compound was classed as inactive in assay [1], in assay [2] and in assay [3].
For `CCN(CC)C(=O)[C@]1(c2ccccc2)C[C@@H]1CN`, the call in assay [1], in assay [2] and in assay [3] was inactive.
Turning to `CO[C@H]1C=CO[C@@]2(C)Oc3c(C)c(O)c4c(O)c(c5c(nc6cc(C)ccn65)c4c3C2=O)NC(=O)/C(C)=C\C=C[C@H](C)[C@H](O)[C@@H](C)[C@@H](O)[C@@H](C)[C@H](OC(C)=O)[C@@H]1C`, the compound was classed as inactive in assay [1], in assay [2] and in assay [3].
Regarding `CC(CCc1ccc(O)cc1)NCCc1ccc(O)c(O)c1` (stereo not given), the compound was called inactive in assay [1], in assay [2] and in assay [3].
Turning to `CCCCC(=O)N(Cc1ccc(-c2ccccc2-c2nn[nH]n2)cc1)[C@@H](C(=O)O)C(C)C`, the compound was classed as inactive in assay [1], in assay [2] and in assay [3].
On to `CO/N=C(/C(=O)N[C@@H]1C(=O)N2C(C(=O)O)=C(COC(N)=O)CS[C@H]12)c1ccco1`, for which the call in assay [1], in assay [2] and in assay [3] was inactive.
Consider `CCNC(=O)[C@@H]1CCCN1C(=O)[C@H](CCCN=C(N)N)NC(=O)[C@H](CC(C)C)NC(=O)[C@@H](CC(C)C)NC(=O)[C@H](Cc1ccc(O)cc1)NC(=O)[C@H](CO)NC(=O)[C@H](Cc1c[nH]c2ccccc12)NC(=O)[C@H](Cc1cnc[nH]1)NC(=O)[C@@H]1CCC(=O)N1`, for which the compound was classed as inactive in assay [1], in assay [2] and in assay [3].
Consider `C#CCC(Cc1cnc2nc(N)nc(N)c2n1)c1ccc(C(=O)N[C@@H](CCC(=O)O)C(=O)O)cc1` (stereo not given in full), for which the call in assay [1], in assay [2] and in assay [3] was inactive.
On to `CN[C@@H]1[C@H](O[C@H]2[C@H](O[C@H]3[C@H](O)[C@@H](O)[C@H](N=C(N)N)[C@@H](O)[C@@H]3N=C(N)N)O[C@@H](C)[C@]2(O)C=O)O[C@@H](CO)[C@H](O)[C@H]1O`, for which the compound was called inactive in assay [1], in assay [2] and in assay [3].
For `Cc1c(N)nc([C@H](CC(N)=O)NC[C@H](N)C(N)=O)nc1C(=O)N[C@H](C(=O)N[C@H](C)[C@@H](O)[C@H](C)C(=O)N[C@H](C(=O)NCCc1nc(-c2nc(C(=O)NCCCCN=C(N)N)cs2)cs1)[C@@H](C)O)[C@@H](O[C@@H]1O[C@@H](CO)[C@@H](O)[C@H](O)[C@@H]1O[C@H]1O[C@H](CO)[C@@H](O)[C@H](OC(N)=O)[C@@H]1O)c1cnc[nH]1`, the compound was called inactive in assay [1], in assay [2] and in assay [3].
On to `CO[C@H]1C[C@@H]2CC[C@@H](C)[C@@](O)(O2)C(=O)C(=O)N2CCCC[C@@H]2C(=O)O[C@H]([C@H](C)C[C@@H]2CC[C@H](OCCO)[C@H](OC)C2)CC(=O)[C@H](C)C=C(C)[C@@H](O)[C@@H](OC)C(=O)[C@H](C)C[C@H](C)C=CC=CC=C1C`, for which the outcome in assay [1], in assay [2] and in assay [3] was inactive.
For `O=C(O)C[C@H](O)C[C@H](O)/C=C/c1c(C2CC2)nc2ccccc2c1-c1ccc(F)cc1`, the outcome in assay [1], in assay [2] and in assay [3] was inactive.
With `Cc1nnc(C(C)C)n1C1C[C@H]2CC[C@@H](C1)N2CC[C@H](NC(=O)C1CCC(F)(F)CC1)c1ccccc1` (stereo not given in full), the compound was classed as inactive in assay [1], in assay [2] and in assay [3].
In the case of `CNCCC=C1c2ccccc2CCc2ccccc21`, the AC50 in assay [1] is 8.91 µM (active); in assay [3], 7.95 µM (active). Also, in assay [2], the call was inactive.
On to `COCC1=C(C(=O)OC(C)OC(=O)OC(C)C)N2C(=O)[C@@H](NC(=O)/C(=N\OC)c3csc(N)n3)[C@H]2SC1` (stereo not given in full), for which the result in assay [1], in assay [2] and in assay [3] was inactive.
Take `CC(=O)NCCCS(=O)(=O)O`: the compound was classed as inactive in assay [1], in assay [2] and in assay [3].
`CC(C)CN(C[C@@H](OP(=O)(O)O)[C@H](Cc1ccccc1)NC(=O)O[C@H]1CCOC1)S(=O)(=O)c1ccc(N)cc1`: the call in assay [1], in assay [2] and in assay [3] was inactive.
Take `CC(=O)N=c1sc(S(N)(=O)=O)nn1C`: the compound was called inactive in assay [1], in assay [2] and in assay [3].
Turning to `Cc1noc(NS(=O)(=O)c2ccc(N)cc2)c1C`, the result in assay [1], in assay [2] and in assay [3] was inactive.
Turning to `CN1[C@@H]2CCC[C@@H]1CC(NC(=O)c1nn(C)c3ccccc13)C2` (stereo not given in full), the outcome in assay [1], in assay [2] and in assay [3] was inactive.
As for `Nc1nc(Cl)nc2c1ncn2[C@@H]1O[C@H](CO)[C@@H](O)[C@@H]1F`, the result in assay [1], in assay [2] and in assay [3] was inactive.
Turning to `C[C@@H]1O[C@@H]1P(=O)(O)O`, the outcome in assay [1], in assay [2] and in assay [3] was inactive.
In the case of `CC(C)(C)NC[C@H](O)COc1ccccc1C1CCCC1`, the values for the concentration at half-maximal activity (AC50) in assay [1] and in assay [3] were 4.47 µM (active) and 3.55 µM (active), respectively. In addition, the outcome in assay [2] was inactive.
Turning to `CC(C)(C)NC(=O)[C@@H]1C[C@@H]2CCCC[C@@H]2CN1C[C@@H](O)[C@H](Cc1ccccc1)NC(=O)[C@H](CC(N)=O)NC(=O)c1ccc2ccccc2n1`, the outcome in assay [1], in assay [2] and in assay [3] was inactive.
Take `CCN(CC)CC#CCOC(=O)C(O)(c1ccccc1)C1CCCCC1` (stereo not given): the compound was classed as inactive in assay [1], in assay [2] and in assay [3].
With `COc1cc([C@@H]2c3cc4c(cc3C(O[C@@H]3O[C@@H]5CO[C@@H](C)O[C@H]5[C@H](O)[C@H]3O)C3COC(=O)[C@@H]32)OCO4)cc(OC)c1OP(=O)(O)O` (stereo not given in full), the concentration at half-maximal activity (AC50) in assay [1] and in assay [3] was 7.08 µM (active) in each case. The outcome in assay [2] was inactive.
For the compound `O=C(OC1C[C@@H]2CC3C[C@H](C1)N2CC3=O)c1c[nH]c2ccccc12` (stereo not given in full), the outcome in assay [1], in assay [2] and in assay [3] was inactive.
`NC(=O)CC[C@@H]1NC(=O)[C@H](Cc2ccccc2)NC(=O)[C@H](Cc2ccc(O)cc2)NC(=O)CCSSC[C@@H](C(=O)N2CCC[C@H]2C(=O)N[C@@H](CCCN=C(N)N)C(=O)NCC(N)=O)NC(=O)[C@H](CC(N)=O)NC1=O`: the compound was classed as inactive in assay [1], in assay [2] and in assay [3].
`CN1C(=O)OC(C)(C)C1=O`: the call in assay [1], in assay [2] and in assay [3] was inactive.
With `CC[C@@H](C)CCCCC(=O)N[C@@H](CCNCS(=O)(=O)O)C(=O)N[C@H](C(=O)N[C@@H](CCNCS(=O)(=O)O)C(=O)N[C@H]1CCNC(=O)[C@H]([C@@H](C)O)NC(=O)[C@H](CCNCS(=O)(=O)O)NC(=O)[C@H](CCNCS(=O)(=O)O)NC(=O)[C@H](CC(C)C)NC(=O)[C@@H](CC(C)C)NC(=O)[C@H](CCNCS(=O)(=O)O)NC1=O)[C@@H](C)O` (X1-[Dab(CH2SO3H)]T[Dab(CH2SO3H)][Dab][Dab(CH2SO3H)][dL]L[Dab(CH2SO3H)][Dab(CH2SO3H)]T; lactam 4-C), the outcome in assay [1], in assay [2] and in assay [3] was inactive.
Turning to `CCOC(=O)CCC(=O)O[C@H]1[C@H](O[C@@H]2[C@@H](C)[C@H](O[C@H]3C[C@@](C)(OC)[C@@H](O)[C@H](C)O3)[C@@H](C)C(=O)O[C@H](CC)[C@@](C)(O)[C@H](O)[C@@H](C)C(=O)[C@H](C)C[C@@]2(C)O)O[C@H](C)C[C@@H]1N(C)C`, the result in assay [1], in assay [2] and in assay [3] was inactive.
As for `COc1cc(Br)c(C[N+]2(CCOCCC3CCC4CC3C4(C)C)CCOCC2)cc1OC` (stereo not given), the call in assay [1], in assay [2] and in assay [3] was inactive.
Consider `CC(C)c1nc(N(C)S(C)(=O)=O)nc(-c2ccc(F)cc2)c1/C=C/C(O)CC(O)CC(=O)O` (stereo not given), for which the call in assay [1], in assay [2] and in assay [3] was inactive.
As for `CC(C)[C@H]1C(=O)N2CCC[C@H]2[C@]2(O)O[C@](NC(=O)[C@@H]3C[C@@H]4c5cccc6[nH]cc(c56)C[C@H]4N(C)C3)(C(C)C)C(=O)N12`, the call in assay [1], in assay [2] and in assay [3] was inactive.
`CN[C@@H]1CCc2[nH]c3ccc(C(N)=O)cc3c2C1`: the compound was called inactive in assay [1], in assay [2] and in assay [3].

Values taken from PubChem BioAssay (NCATS).
